Some test systems named below: DU-145 prostate; K-562 leukemia; MALME-3M melanoma; MDA-MB-231 breast; SF-268 CNS; SF-295 CNS; SF-539 CNS; UACC-257 melanoma; M14 melanoma.
What all share (assay): NCI-60 one-dose screen, 48 h (100 = growth as untreated, 0 = no growth, -100 = all killed)
Holding throughout (conditions): 10 µM

The panel holds about 83,000 compounds, 20% with a hit somewhere; the sample as a whole holds those more often.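 A percent growth of 40 corresponds to 60% growth inhibition; 0 means no net growth; -100 means all cells died. Active threshold: below 10.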 A number with no mark means an inactive call. Active and inactive are the calls of the source.

On to `Cc1ccc(-c2nc(Nc3ccccc3C(=O)O)c3ccccc3n2)cc1`, for which the growth is 19.4% in the assay with DU-145 prostate; 17.6% with K-562 leukemia; 19.6% in the assay with MALME-3M melanoma; 35.4% in the assay with MDA-MB-231 breast; 11.2% in the assay on SF-268 CNS; 5.81% (active) in the assay on SF-295 CNS. Further, the figures for the growth in the assay on SF-539 CNS, with UACC-257 melanoma and with M14 melanoma were 21.3%, 28.6% and 12.6%, respectively.
Take `O=C(CSc1nnc(-c2c[nH]c3ccccc23)n1-c1ccccc1)Nc1ccc(C(=O)/C=C/c2ccccc2Cl)cc1`: the growth in the assay on DU-145 prostate is 82%; in the assay with K-562 leukemia it was 55.9%; in the assay on MALME-3M melanoma, 64.6%; in the assay with MDA-MB-231 breast, 78%; in the assay on SF-268 CNS, 66.5%; with SF-295 CNS it was 72%. Moreover, the growth with SF-539 CNS was 42.6%; in the assay with UACC-257 melanoma, 107%; in the assay on M14 melanoma it was 87.7%.
Take `CN(C)CCNC(=O)OCCCCOc1cc(O)c2c(=O)cc(-c3ccccc3)oc2c1`: the growth in the assay with DU-145 prostate was -27% (active); in the assay on K-562 leukemia it was 8.72% (active); with MALME-3M melanoma it was -96.8% (active); with MDA-MB-231 breast, -77.8% (active); in the assay on SF-268 CNS, -44.9% (active); with SF-295 CNS, -90.5% (active). The values for the growth in the assay on SF-539 CNS, in the assay on UACC-257 melanoma and in the assay on M14 melanoma were -100% (active), -79.7% (active) and -75.1% (active), respectively.
Take `O=C(NO)c1ccc(-c2nc3ccc4[nH]ncc4c3c3c2CCCC3)cc1`: the growth in the assay with DU-145 prostate was 1.34% (active); in the assay with K-562 leukemia, 10.1%; in the assay on MALME-3M melanoma, -80.5% (active); with MDA-MB-231 breast it was -27.6% (active); with SF-268 CNS it was -53.6% (active); in the assay on SF-295 CNS, -17.9% (active). For the same molecule, the growth was -97.4% (active) in the assay on SF-539 CNS, -18.8% (active) in the assay on UACC-257 melanoma and -62.5% (active) in the assay with M14 melanoma.
In the case of `CN1CCc2c(sc3ncnc(N/N=C/c4ccc5ccccc5c4)c23)C1`, the growth with DU-145 prostate is 68.8%; with K-562 leukemia it was 13.9%; in the assay with MALME-3M melanoma it was 91.2%; with MDA-MB-231 breast it was 48%; with SF-268 CNS, 68.9%; in the assay with SF-295 CNS, 53.9%. Further, the growth in the assay on SF-539 CNS was 29.1%; in the assay on UACC-257 melanoma, 107%; with M14 melanoma it was 82%.
With `CCCSc1nc(NC2CC2)c(C#N)c(-c2ccc(OC)cc2)n1`, the growth was 98.1% in the assay with DU-145 prostate; 92.4% with K-562 leukemia; 134% with MALME-3M melanoma; 85% in the assay with MDA-MB-231 breast; 80.9% in the assay with SF-268 CNS; 78.7% in the assay on SF-295 CNS. For the same molecule, the growth is 85.6% in the assay with SF-539 CNS, 107% in the assay on UACC-257 melanoma and 129% in the assay on M14 melanoma.
Take `COc1cc(C2CC(c3ccc(C)cc3)=Nc3c(N)nc(N)nc3N2)ccc1Oc1nc(Nc2ccc(F)cc2)nc(N(C)C)n1` (stereo unspecified): the growth in the assay with DU-145 prostate was 53.7%; in the assay with K-562 leukemia, 19.8%; in the assay on MALME-3M melanoma it was 64.8%; with MDA-MB-231 breast it was 38.7%; in the assay with SF-268 CNS, 54.7%; with SF-295 CNS, 68.8%. Also, the growth in the assay on SF-539 CNS is 72.9%; in the assay on UACC-257 melanoma, 76.7%; with M14 melanoma, 67.5%.
Take `COc1ccc2cc([C@H](C)C(=O)NCc3ccccc3)ccc2c1`: the growth in the assay on DU-145 prostate was 29.4%; in the assay on K-562 leukemia it was 20.1%; in the assay with MALME-3M melanoma it was 55.2%; with MDA-MB-231 breast it was 38.4%; with SF-268 CNS, 60.2%; with SF-295 CNS, 12.8%. In addition, the results for the growth in the assay with SF-539 CNS, with UACC-257 melanoma and in the assay on M14 melanoma were 2.48% (active), 64.7% and 38.2%, respectively.
`CN1CCN(c2ccc(C(=O)/C=C/c3ccc(OC(F)F)cc3)cc2)CC1`: the growth is 57.8% with DU-145 prostate; 6.23% (active) in the assay with K-562 leukemia; 84.1% in the assay on MALME-3M melanoma; 41.5% in the assay with MDA-MB-231 breast; 81% in the assay on SF-268 CNS; 47.4% in the assay with SF-295 CNS. Further, the growth is -39.8% (active) with SF-539 CNS, 68.7% in the assay with UACC-257 melanoma and 31.6% in the assay on M14 melanoma.
As to `CC(C)C1=C[C@@]23CC[C@@H]4[C@](C)(CCC[C@]4(C)C(=O)NCc4ccccc4)[C@H]2C[C@@H]1[C@H]1C(=O)CCC(=O)[C@H]13`, the growth with DU-145 prostate was 98.1%; with K-562 leukemia it was 55.7%; with MALME-3M melanoma, 95.5%; in the assay with MDA-MB-231 breast it was 86.5%; with SF-268 CNS, 80.4%; in the assay on SF-295 CNS, 83.1%. Besides, the growth with SF-539 CNS was 72.2%; in the assay on UACC-257 melanoma it was 77.6%; in the assay with M14 melanoma, 86.9%.
For the molecule `Cc1ccn2c(C(=O)c3ccccc3)cc(-c3cc(-c4ccc(N(C)C)cc4)c(C#N)c(N)n3)c2c1`, the growth in the assay on DU-145 prostate is 56.4%; in the assay on K-562 leukemia it was 70.9%; with MALME-3M melanoma, 63.6%; in the assay on MDA-MB-231 breast, 25.7%; in the assay with SF-268 CNS it was 61.2%; in the assay with SF-295 CNS it was 69.3%. The growth in the assay with SF-539 CNS was -62.1% (active); in the assay on UACC-257 melanoma, 85.7%; with M14 melanoma it was 81.3%.
Regarding `Cc1noc2c(Cc3ccc([N+](=O)[O-])cc3)nn(CC(=O)N/N=C/c3ccc(Cl)cc3)c(=O)c12`, the growth was 61.6% in the assay on DU-145 prostate; 72.8% in the assay with K-562 leukemia; 36.9% with MALME-3M melanoma; 4.43% (active) in the assay with MDA-MB-231 breast; 23.5% in the assay on SF-268 CNS; 70.1% with SF-295 CNS. The growth is 8.2% (active) in the assay on SF-539 CNS, 81% in the assay on UACC-257 melanoma and 68.1% in the assay with M14 melanoma.
Take `CN(C)c1nc(NCCNS(=O)(=O)c2ccc(C(=O)/C=C/c3ccccc3)cc2)nc(Nc2ccc(F)cc2)n1`: the growth was 26.3% in the assay with DU-145 prostate; 10.8% with K-562 leukemia; 36.5% in the assay with MALME-3M melanoma; 17.7% in the assay with MDA-MB-231 breast; 32.4% in the assay on SF-268 CNS; 23.1% with SF-295 CNS. The growth was 26.7% in the assay with SF-539 CNS, 54.8% in the assay on UACC-257 melanoma and 5.05% (active) with M14 melanoma.
With `COc1ccc(C(=O)/C=C/c2ccc(Cl)c(C(F)(F)F)c2)cc1S(N)(=O)=O`, the growth with DU-145 prostate was -20.9% (active); in the assay with K-562 leukemia it was 5.18% (active); in the assay with MALME-3M melanoma, -97.9% (active); in the assay with MDA-MB-231 breast, -100% (active); in the assay on SF-268 CNS, -40.5% (active); in the assay on SF-295 CNS it was -100% (active). Also, the growth in the assay with SF-539 CNS is -100% (active); in the assay on UACC-257 melanoma, -78.2% (active); in the assay on M14 melanoma it was -87.5% (active).

Values taken from PubChem BioAssay (NCI).
